Hits are enriched below; roughly 8% of the tested compounds scored in any of these assays.
Lassa entry: blocks Lassa virus binding or cell entry. 18,000 compounds, 4.1% hits. Lassa virus pseudotyped entry inhibition, cell-based qHTS. Potency, µM (series often up to 49.2 µM), for inactives: top-dose activity change, negative = inhibition, most hits filed as inhibitors. AID 720533
MARV entry inh: inhibitors of Marburg virus binding or entry into cells. Marburg virus pseudotype entry/binding inhibition, cell-based. Potency, µM (series often up to 49.2 µM), without a hit: at the top dose activity change, negative = inhibition, most hits filed as inhibitors. 18,000 compounds, 6.5% hits. AID 720532
An asterisk follows results filed as active; ? = inconclusive; . = no result given; ! = repeats disagree; [ ] = another dose, or the depositor's remark. The call rests on the fitted dose curve; tested in HEK293 cells. On the % scale 0 is the no-effect control and ±100 the full control effect; potency means the concentration at half of the fitted maximal effect.

SMILES	Lassa entry	MARV entry inh
CC=CC1=CC2=CC(=O)C(C)(OC(=O)c3c(C)cc(O)cc3O)C(=O)C2=CO1 (stereo unspecified)	.	-2%[8.59 µM]
Cc1c(C(=O)NCCc2ccccn2)cnn1-c1nccc(-c2cccs2)n1	2%	9%
COCOCCn1cc(CN2CCS(=O)(=O)N(Cc3ccc(-c4cccc(N(C)C)c4)cc3)C(C)C2=O)nn1 (stereo unspecified)	18%	9%
CC(C)[C@H](CO)Nc1nc(Nc2cccc(Cl)c2)c2ncn(C(C)C)c2n1	28µM*	-11%
CN1CCC(C(=O)Nc2n[nH]c3nnc(-c4ccccc4)cc23)CC1	16%	?
Cc1nc(CC(=O)NCC2Cc3cc(F)cc(-c4ccc(F)c(C)c4)c3O2)cs1 (stereo unspecified)	-30%	?
CSC[C@H]1CN(Cc2ccccc2)C(=O)[C@H]1CC(=O)Nc1ccc(Br)cc1	-27%	-22%
CO[C@H]1C[C@H](O[C@@H]2/C(C)=C/C[C@@H]3C[C@@H](C[C@]4(CC[C@H](C)[C@@H](C5CCCCC5)O4)O3)OC(=O)[C@@H]3C=C(C)/C(=N/O)[C@H]4OC/C(=C\C=C\[C@@H]2C)[C@]43O)O[C@@H](C)[C@@H]1O	-13%	7%
COC(=O)c1c(C(=O)OC)c2c3cc(OC)c(OC)cc3ccn2c1C(=O)OC	.	23%[8.59 µM]
COC1C(O)C(C)O[C@@H](OC2CC[C@@]3(C)C4CC[C@]5(C)C(C6=CC(=O)OC6)CC[C@@]5(O)C4CC[C@@H]3C2)C1O (stereo partly specified)	0.1µM*	0.079µM*
COC(=O)[C@@]1(C=C[C@@H](C)[C@H](OC)c2ccccc2Br)[C@@H]2OCCC[C@@H]21	-8%[8.59 µM]	-4%[8.59 µM]
O=Nc1ccc(O)c2ncccc12	2.5µM*	4µM*
CCCC=Cc1ccc(CN2C(C)C(=O)N(Cc3cn(CCOCOC)nn3)CCS2(=O)=O)cc1 (stereo unspecified)	.	-15%
O=c1[nH]cnc2c1ncn2[C@@H]1O[C@H](CO)[C@@H](O)[C@H]1O	3%	10%
CCOC(=O)[C@]12C[C@]3(OC)CCN(C(=O)N[C@@H]1c1ccccc1)[C@@H]32	?	10%[8.59 µM]
Clc1ccc2nc(-c3ccccc3)[nH]c2c1	8%	17%
CSc1ccccc1C(=O)NCC1Cc2cc(F)cc(-c3cnccn3)c2O1 (stereo unspecified)	-10%	-5%
CC(CCC(=O)OC[C@H]1O[C@H](C#Cc2ccccc2)C=C[C@H]1Oc1ccc(C)cc1)=NOC[C@@H](O)[C@H]1O[C@@H]2OC(C)(C)O[C@H]2[C@@H]1O	.	-2%[8.59 µM]
CC(C)CON=C1C[C@@H](O)[C@@H](O)[C@@H]2[C@H]3C(=O)N(Cc4ccccc4)C(=O)[C@@H]3CC[C@@H]12	-10%[8.59 µM]	1%[8.59 µM]
O=C(NCCc1ccccn1)c1cnn(-c2ncc3c(n2)-c2ccccc2CC3)c1C1CC1	-14%	-13%
CC(N)C(O)c1cccc(O)c1 (stereo unspecified)	0%	-23%
CN(C)C(=O)C(CCN1CCC(O)(c2ccc(Cl)cc2)CC1)(c1ccccc1)c1ccccc1	25µM*!	6.3µM*
CC(=O)OC1CC2C(C)(C)C(O)CC(O)[C@@]2(C)C2CC[C@@]3(C)C(=CC(=O)OC3c3ccoc3)[C@]12C (stereo partly specified)	0%	-26%
CCc1nc(CN2CCOc3ccc(C(O)C4CCCCC4)cc3C2)c(C)[nH]1 (stereo unspecified)	?	13µM*
O=C(NCCN1CCOCC1)c1cnn(-c2ncc3c(n2)-c2ccccc2CC3)c1C1CC1	-15%	?
SMILES	Lassa entry	MARV entry inh
c1ccc2sc(N3CCN(Cc4ccc5c(c4)OCO5)CC3)nc2c1	34%	8%
CN1C[C@H](CNC(=O)OCc2ccccc2)C[C@H]2c3cccc4c3c(cn4C)C[C@@H]21	?	10µM*
COc1ccccc1C1=C(Nc2ccccc2)C(=O)NC1=O	26%	19%
COc1ccc(CNc2cc(-c3ccccc3CN(C)C)ncn2)c(OC)c1	1%	10µM*
Cc1cc(-c2ccco2)cc(C)c1C=Cc1cncc(-c2nn[nH]n2)c1	-12%	?
C=C1CC/C=C(\C)CC[C@@H]2[C@@H]1CC2(C)C	-2%	7%
C[C@H]1C=CCC(=O)NCc2cccc(c2)CNC(=O)N[C@@H]1c1ccccc1	7%[8.59 µM]	?
Cn1cnc([N+](=O)[O-])c1Sc1ncnc2nc[nH]c12	?	10µM*!
Cc1cc(O)c(C=O)c(O)c1C(=O)O	0%	-2%
COc1cc(N2CCN(C(C)C)CC2)ccc1Nc1nc(Nc2ccc(F)cc2C(N)=O)c2cc[nH]c2n1	?	14µM*
C=CC1CC2C=CCOP(=S)(O1)O2 (stereo unspecified)	29%	-23%
O=C(CSc1ncccn1)NCC1Cc2cccc(-c3ncccn3)c2O1 (stereo unspecified)	-5%	141µM*
Oc1ccc(Cl)cc1Sc1cc(Cl)ccc1O	13µM*	?
CCOC(=O)N1CCN(Cc2ccc3c(c2)CN(C(=O)c2cc(-c4ccccc4)on2)CCO3)CC1	?	-28%
O=C(c1cccs1)N1C[C@@H](O)[C@@H](n2cc(-c3ccc(F)cc3)nn2)C[C@@H]1c1ccccc1	-26%	-21%
CC(=O)c1ccc2c(c1)N(CCCN1CCN(CCO)CC1)c1ccccc1S2	28µM*	10µM*
COc1ccc2cc1Oc1ccc(cc1)C[C@H]1c3cc(c(OC)cc3CCN1C)Oc1c(OC)c(OC)cc3c1[C@@H](C2)N(C)CC3	?	2.2µM*
CC[C@]1(O)CC(O[C@@H]2CC(N(C)C)C(O)C(C)O2)c2c(cc3c(c2O)C(=O)c2c(O)cccc2C3=O)C1C(=O)OC (stereo partly specified)	-26%	20µM*
CCN1C(=NCc2cccc(Cl)c2)N[C@@H](CCc2ccccc2)[C@H](C(=O)OC)[C@H]1C	-21%[8.59 µM]	65%[8.59 µM]
C#CCCCON=C1C[C@@H](O)[C@H](O)[C@H]2[C@@H]3C(=O)N(C[C@@H]4CCCO4)C(=O)[C@@H]3CC[C@H]12	?	4%[8.59 µM]
COc1c(C(N)=O)cc(-c2ccc(Cl)cc2)cc1-c1ccc(S(N)(=O)=O)cc1	?	-50%
O=C(NCC1Cc2cccc(-c3ncccn3)c2O1)c1cccc(-c2ccccc2F)c1 (stereo unspecified)	-14%	-1%
CCSc1ccc2c(c1)N(CCCN1CCN(C)CC1)c1ccccc1S2	-17%[17.8 µM]	?
C[C@H]1CC[C@]2(NC1)O[C@H]1C[C@H]3[C@@H]4CC[C@H]5C[C@@H](O[C@@H]6O[C@H](CO)[C@H](O[C@@H]7O[C@H](CO)[C@@H](O)[C@H](O[C@@H]8OC[C@@H](O)[C@H](O)[C@H]8O)[C@H]7O[C@@H]7O[C@H](CO)[C@@H](O)[C@H](O)[C@H]7O)[C@H](O)[C@H]6O)CC[C@]5(C)[C@H]4CC[C@]3(C)[C@H]1[C@@H]2C	14µM*	4.5µM*
COCCCC/C(=N\OCCN)c1ccc(C(F)(F)F)cc1	-17%	14µM*
Cc1cccc(CNc2ncnc3ccc(-c4ccc5c(c4)OCO5)cc23)c1	-14%	2%
Cc1c(C(=O)NCc2cccc(F)c2)sc2ncnc(NCC3CCCO3)c12 (stereo unspecified)	-12%	-18%
COC(=O)[C@]1(C)CC[C@@]2(C)CC[C@@]3(C)C4=CCc5c(cc(O)c(O)c5C)[C@]4(C)CC[C@@]3(C)C2C1 (stereo partly specified)	18µM*	?
COC(=O)c1c(C(=O)OC)c2c3ccccc3cc(-c3ccccc3)n2c1C(=O)OC	-15%[8.59 µM]	-23%[8.59 µM]

High-throughput results as filed in PubChem BioAssay.
